# Laboratory results published in paper PMC4242493, “Sequence specificity incompletely defines the genome-wide occupancy of Myc”.
# Over roughly 33,000 sequences, “normalized occupancy” has its median near 0.075; the highest 2% begin near 0.095. The full list was thinned out, with the highest values kept by preference.
# Target: MaxL homodimer (Homo sapiens, UniProt P61244 1-160)
# Test: universal protein-binding microarray (PBM); PBS-based mixture, 10 nM His-tagged protein dimer, 2% milk, 200 ng/uL BSA, 50 ng/uL salmon testes DNA, 0.02% TX-100; detection with Alexa 488 anti-His antibody;; high values mean tight binding
# Conditions: protein: recombinant; tags: C-terminal His-tag (pET21a); chain copies: 2; dsDNA, one strand shown
# Procedure, shortened: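 A His-tagged protein dimer at 10 nM was incubated on Agilent 4 x 44 K arrays of the 'all 10-mer' universal design, then labelled with 10 ng/μL fluorophore-conjugated anti-His antibody and scanned on a GenePix 4400A. A fluorescence intensity was assigned to each 8-mer. Binding occupancy is each such intensity normalised to that of the highest-ranked one.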
# Chain of MaxL homodimer (P61244 whole entry): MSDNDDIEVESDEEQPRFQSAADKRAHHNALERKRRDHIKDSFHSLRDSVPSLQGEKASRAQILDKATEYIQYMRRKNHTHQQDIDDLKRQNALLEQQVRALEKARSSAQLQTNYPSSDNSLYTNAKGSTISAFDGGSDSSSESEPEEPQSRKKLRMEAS
row,Sequence,binding signal [normalized occupancy]
1,CACACGCA,0.0865
2,GGCATGAC,0.0858
3,GCGTGGAA,0.106
4,AAGTGGTG,0.0758
5,ATAATGCC,0.0813
6,ACACGTGT,0.545
7,ACGCACAA,0.0775
8,ATCATGGG,0.0858
9,CCCACGGC,0.0782
10,ACGTGAAA,0.097
11,AGGGTCAC,0.0776
12,AGACGTTA,0.0775
13,CACATGAA,0.104
14,CATACGGG,0.0812
15,ACTGCATG,0.0859
16,AATCATGC,0.0958
17,CCTCCATC,0.0784
18,CCAGGGGA,0.0742
19,GTAGTAAA,0.0757
20,CGCACGAA,0.0816
21,CGCAATCC,0.0789
22,AGAGCGTA,0.0758
23,GTGCATGA,0.0961
24,GCGTGTAC,0.1
25,AACATCAC,0.0837

row,Sequence,binding signal [normalized occupancy]
1,ACCACGGA,0.0736
2,GAACACAA,0.0743
3,ATGAAGCA,0.082
4,ACCTAAGT,0.0745
5,CCATGCAG,0.0965
6,GAGGCCCC,0.0733
7,CCACACAA,0.0772
8,AGAGCATA,0.0815
9,ACGCACGA,0.091
10,CATGCAGC,0.0946
11,AAGTGTGC,0.0869
12,CGGTACAC,0.0815
13,ATTCGAGG,0.0723
14,ATGGACTA,0.0826
15,AACCACGT,0.123
16,CATGTTGC,0.0999
17,ACATACAG,0.0868
18,GACGAGAC,0.0761
19,GGTCTTTA,0.0763
20,AACGCGGC,0.0757
21,CGAGGGCA,0.0765
22,GTCGTGCA,0.0855
23,ACATGTGA,0.166
24,AAAACGTG,0.122
25,ACTGTGAT,0.0734

row,Sequence,binding signal [normalized occupancy]
1,ACATTTTG,0.0837
2,CAAACGTC,0.0739
3,GACATTGA,0.078
4,GGGGAACA,0.081
5,ACTCATAC,0.074
6,ACACATTA,0.0926
7,AAACATGG,0.0874
8,AGTACTAA,0.0769
9,AAAGCGTG,0.11
10,GCATGTCC,0.0929
11,AACCTAAC,0.0728
12,GAAGGTGC,0.0733
13,CCGTACGC,0.072
14,ACATGACG,0.0854
15,GGCGTTCA,0.0718
16,GAGACATC,0.0756
17,CGTCACGA,0.0766
18,CCACGTTA,0.105
19,CTGTTATC,0.078
20,ATTAAGGA,0.0744
21,ACGGGACA,0.0774
22,CACGCTTC,0.098
23,CCACGCCC,0.0948
24,ACGTGTGG,0.104
25,AAGGACAC,0.0757

row,Sequence,binding signal [normalized occupancy]
1,ACTTTAGG,0.073
2,CCCATGTA,0.0872
3,GCATGATA,0.0994
4,AATGCATA,0.0839
5,CACCCACG,0.0964
6,GATTTTTA,0.0759
7,GGATTTGA,0.0761
8,ACGAGAGG,0.0776
9,CATGTGCG,0.181
10,CATTAGCG,0.0779
11,AGTGCATA,0.0847
12,GCCCACCC,0.087
13,CGCACGCA,0.0894
14,AAGCATTA,0.082
15,ATACGCGC,0.0771
16,AACTCGCG,0.0749
17,ACATGAGG,0.108
18,CCGTGACC,0.075
19,CAACGTCA,0.0743
20,AGCATGTG,0.164
21,AAAGCACG,0.0922
22,AAACGTGA,0.099
23,ACGCGCCT,0.0828
24,AAACACGC,0.0929
25,TATGCGCA,0.0804

row,Sequence,binding signal [normalized occupancy]
1,CGCTCGAG,0.0757
2,AATTCACA,0.0775
3,AGGCGTGA,0.0829
4,ACATTTGA,0.0788
5,AACGCGTG,0.123
6,CCACACAC,0.0837
7,AACAAGCC,0.0718
8,CACGCAAG,0.0838
9,AACGGTTG,0.0768
10,TTAGTAAA,0.0726
11,CATATGAC,0.0954
12,CAGCTGAA,0.0749
13,GGTCTTAA,0.075
14,ACATGGCA,0.0904
15,CATGGTAC,0.0998
16,CGAAAGCA,0.0741
17,CCCACGCA,0.0903
18,ATGTGTGA,0.102
19,ACACACAC,0.0915
20,GATGCTAC,0.081
21,CAATGCGC,0.0788
22,CATGTGGC,0.165
23,AACACGGA,0.0756
24,CATGTATA,0.089
25,ATCTATTG,0.078

row,Sequence,binding signal [normalized occupancy]
1,ACACGCTC,0.0924
2,GCTTCTTA,0.0746
3,GGCATGCC,0.0932
4,GTTGCCCA,0.0762
5,AATCGAAA,0.0785
6,ATGAGCGG,0.0799
7,AACGCTAG,0.0726
8,ATAGTGAA,0.0751
9,GATGTGAA,0.0819
10,CGGTCTCA,0.0736
11,CCATGTTA,0.0847
12,CCACATTA,0.093
13,ACACACGA,0.0911
14,GCACGCCC,0.0848
15,CCGTGGTC,0.074
16,AATGTTAC,0.0779
17,CATGCCGG,0.0917
18,TGTGCACA,0.0902
19,AGTGAAAG,0.0743
20,GACGGCGA,0.0752
21,CATGGCAG,0.0887
22,ATCACGTG,0.363
23,GTTAACCA,0.0793
24,CGCGCGAG,0.0787
25,AATTCCGA,0.0729

row,Sequence,binding signal [normalized occupancy]
1,AGGGGTCG,0.0779
2,ACACGTGA,0.383
3,CTCGTGTC,0.0959
4,CCATGAGC,0.0818
5,AAACGTGC,0.101
6,AAAAAGCA,0.078
7,AACAGGAT,0.0759
8,GGCATACA,0.0776
9,CCTCGTTC,0.0806
10,ACGTGGGG,0.0991
11,AGCTGCCA,0.0736
12,CCCTTGCA,0.0735
13,GCACGCCA,0.0859
14,ATGTGAGC,0.0803
15,ACGCGTAA,0.0882
16,CGACGTGC,0.083
17,GCACGTTA,0.104
18,TACACGTA,0.083
19,CTATGCGC,0.075
20,CCCATGAG,0.0921
21,GCCGTGGA,0.0736
22,TCAATAGA,0.0745
23,CAATAACA,0.0785
24,CCCGTGCG,0.0872
25,CCACGAAG,0.0767
